Shown are actives, neighbours in structure and some others; about 12% of the full set was active somewhere.
SARS PLP yeast: blocks SARS-CoV papain-like protease in a yeast assay. S. cerevisiae expressing SARS-CoV PLpro, growth rescue. Potency, µM (series often up to 32.9 µM), usual class: activators. 330,000 tested, 0.19% active. AID 485353; further: nearly all actives have a fitted effect of over 55% in size
CHX counter: counter-screen for Shiga toxin inhibitors: cycloheximide protein synthesis inhibition; AID 2314; max response, %; 300,000 tested, 12% active; cell reporter, cycloheximide protein synthesis inhibition counterscreen; in the data active means max response mostly above about 13%, no sharp cut-off; inactive means mostly below about 14%; further: read at 38.3 µM for the half of the compounds with a filed dose
Shiga inhibitor: blocks Shiga toxin action in Vero cells. AID 2315. Vero cells, Shiga toxin protein synthesis inhibition reporter. inhibition, % at 38.7 µM. 290,000 tested, 9.2% active; in the data active means inhibition mostly above about 28%, no sharp cut-off; inactive means mostly below about 43%
NS1 inh: influenza NS1 inhibition; AID 2326; Potency, µM (doses to about 46.1 µM); 270,000 tested, 0.4% active; further: actives are rising curves; nearly all actives have a fitted effect of over 50% in size
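Read-out: OD600 growth recovery of NS1-expressing budding yeast. Cells grown overnight at 30C in -URA glucose medium, washed, resuspended and diluted 1:100 in 2% galactose assay medium, pH 6.0. Same strain lacking NS1 served as positive control.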
A number is an active result; . = inactive; ? = inconclusive; / = not tested or not shown; [ ] = another dose, or the depositor's remark. Unless noted, the call rests on the fitted dose curve.

SMILES	SARS PLP yeast	CHX counter	Shiga inhibitor	NS1 inh
O=C(C[n+]1cccc(O)c1)NCc1ccc(Cl)cc1	.	.	.	.
Cc1cc(CNC(=O)c2ccc3nc(Cc4ccccc4F)oc3c2)nn1C	.	42	94	.
Cc1ccc(C(=O)C2CN(C)CC2C(=O)c2ccc(C)cc2)cc1 (stereo not given)	.	23	39	.
COc1ccccc1C(=O)NNC(=O)c1ccc(Br)o1	.	44	82	.
Cc1nc(N2CCOCC2)c2cc(-c3ccccc3)sc2n1	.	14	.	.
COc1ccc(/C=C2\SC(N3CCCCC3)=NC2=O)cc1	.	22	.	.
O=C(Nc1ccc2oc(-c3ccncc3)nc2c1)c1ccc(Br)o1	.	.	.	.
COCCNCC(=O)N1CCCCCC1	.	.	.	/
CCn1c(-c2ccco2)nc2ccccc21	.	26	77	.
CC1=NNC(=O)C1C(c1ccccc1)C1C(=O)NN=C1C (stereo not given)	.	.	.	/
Cc1ccccc1CNS(=O)(=O)c1c(C(=O)N2CCCCC2)c(C)n(C)c1C	.	.	.	.
CC(=O)CSc1ncnc2c1oc1ccccc12	.	12	.	.
Cc1nc2cc(N3CCN(C)CC3)c(NC(=O)Cc3ccccc3)cc2c(=O)n1Cc1ccccc1	.	90	55	.
C=C1N(c2ccccc2)C(=O)OC1(C)C	.	.	.	.
CC1CCC(=O)N(CCSc2ccccc2)CC1 (stereo not given)	.	25	37	.
COc1cc2ccccc2cc1C(=O)Nc1cccnc1	.	33	76	.
COc1cccc(/C=N/NC(=O)C(=O)NCc2cccnc2)c1	.	.	.	.
O=C(CSCc1ccc(Br)cc1)N1CCCC1	.	25	.	.
CN1CCN(CCCNN)CC1	/	/	/	.
O=C(CSc1nnc(COc2ccccc2)o1)N1CCCCC1	.	.	.	.
COc1cc(C(=O)Nc2ccc(C)cn2)ccc1OCC(=O)N1CCOCC1	.	/	/	/
CCc1cccc(CC)c1NC(=O)CSc1nc2ccc(N3C(=O)C4C5C=CC(C5)C4C3=O)cc2s1 (stereo not given)	.	.	.	.
Cc1ccc(C(=O)Nc2ccc([N+](=O)[O-])cn2)o1	.	44.8	122.1	.
O=C(NCc1ccccn1)C(=O)Nc1ccccc1	.	23.3	67.3	.
O=C(Nc1nc2ccc(S(=O)(=O)N3CCCC3)cc2s1)c1cccs1	.	.	.	.
SMILES	SARS PLP yeast	CHX counter	Shiga inhibitor	NS1 inh
CC(=O)NCc1ccc2[nH]c(C)cc2c1	.	.	.	.
O=C(CNC(=O)c1ccc(Br)o1)NCc1ccc(F)cc1	.	.	.	.
CCOc1ccc(N(CC(=O)NCc2ccccc2)C(=O)Cn2nnc(-c3ccc(C)o3)n2)cc1	.	.	.	.
COC(=O)c1c(NC(=O)CS(=O)(=O)c2ccc(C)cc2)sc2c1CCCCC2	/	.	.	/
Cc1ccc(/C=N/N2CCN(c3ccccc3)CC2)cc1	.	19	.	/
OCC1=C[C@@H](O)[C@@H]2C=CO[C@@H](O[C@@H]3O[C@H](CO)[C@@H](O)[C@H](O)[C@H]3O)[C@H]12	.	/	/	/
COc1ccc(C(=O)Cc2nnc(C)s2)c(OC)c1	.	.	.	.
COc1ccc(NC(=O)Nc2c(SC)nsc2SC)cc1	.	.	.	/
CNC(=O)Nc1ccc(Cl)cc1	.	20.7	.	.
c1ccc(N2CCN(c3ncnc4c3oc3ccccc34)CC2)cc1	.	.	.	.
Cc1cc(=O)[nH]c(N/N=C/c2cc(C)n(-c3ccccc3)c2C)n1	.	33.9	95.0	.
CC(C)(C)c1csc(NC(=O)CCc2ccccc2)n1	.	25	/	.
C=CCN(CC(O)c1cccc([N+](=O)[O-])c1)C(C)CCc1ccccc1 (stereo not given)	.	.	.	.
c1cncc(Nc2nc(-c3cccnc3)cs2)c1	.	.	.	.
O=c1cc[nH]c2c(Cl)cccc12	.	20.7	40.7	.
CC(=O)c1cccc(-n2c(CCC(=O)O)ccc2-c2ccccc2)c1	.	40	75	.
O=C(CNC(=O)c1ccccc1F)N/N=C/c1ccc2c(c1)OCO2	.	45	55	.
O=C(COc1ccc(/C=N/NC(=O)c2cc3ccccc3o2)cc1Cl)Nc1ccccc1	.	47	62	.
O=C1NC(=O)C(=Cc2ccc(Sc3ccccc3)o2)C(=O)N1	.	20	.	.
Cc1ccnc(SCc2cn3c(C)cc(C)nc3n2)n1	.	.	.	/
CC(C)CCC(=O)N1CCOC1=O	.	.	.	.
COc1ccc(C(C)=O)cc1COc1ccc(-n2cnnn2)cc1	.	.	.	.
CC1(C)CC2CC(C)(CN2C(=O)c2cc(-c3ccc(O)cc3)on2)C1 (stereo not given)	.	.	.	.
COc1ccc(OC)c(NC(=O)NCCc2c[nH]c3ccccc23)c1	.	.	.	.
CCOC(=O)N/N=C/c1c(F)cccc1F	.	25	35	.
SMILES	SARS PLP yeast	CHX counter	Shiga inhibitor	NS1 inh
CC(=O)c1c(C)cc(C)c(CSc2nnc(-c3ccco3)o2)c1C	.	.	.	.
COc1cc(Cl)c(CN2CCCC(CO)(Cc3cccc(Cl)c3)C2)cc1OC (stereo not given)	.	.	.	.
CC(C)COc1ccc(-c2nnn(CC(=O)N3CCCC3)n2)cc1	.	23	58	.
C=CCNS(=O)(=O)c1ccc2nsnc2c1	.	.	.	.
O=C(COC(=O)COc1ccccc1)NC1CCCc2ccccc21 (stereo not given)	.	.	.	.
COCC(=O)Nc1nc2ccc(S(C)(=O)=O)cc2s1	.	40	108	.
CCc1ccc(Nc2cc(C)nc3nc(C)nn23)cc1	?	.	.	.
O=C(NC1=NCCS1)c1ccc(Br)s1	.	.	.	.
CC(C)(C)OC(=O)CN1C(=O)NC2(CCCc3ccccc32)C1=O (stereo not given)	.	.	.	.
O=c1/c(=C/c2cn(-c3ccccc3)nc2-c2ccc(F)cc2)sc2nc3ccccc3n12	.	.	.	.
COc1ccc(NC(=O)c2csc3c2CCCCC3)c(OC)c1	.	16	.	/
CCCCOc1ccc(C(=O)NCC(=O)NNC(=O)c2ccco2)cc1	.	/	/	/
Cn1cccc1C(=O)Nc1ccc(N2CCOCC2)cc1	.	/	/	/
CC(C)OCCCN1C(=O)c2ccccc2C1C(=O)NC1CCCCC1 (stereo not given)	.	.	.	.
CCOc1ccc2nc3sc(C(=O)N4CCN(C)CC4)c(N)c3cc2c1	.	17	.	.
Cc1cccc(C(=O)NC2CCN(C(=O)NCc3ccccc3)CC2)c1	.	.	.	.
CN(/N=C/c1cccnc1)c1cnn(-c2ccc(F)c(Cl)c2)c(=O)c1Cl	.	20.3	.	.
O=C(N/N=C/c1ccc(O)cc1O)NC12CC3CC(CC(C3)C1)C2	.	24	33	.

Source: PubChem BioAssay
